# Compound activity (PubChem BioAssay)
# This is a sample that favours compounds with a hit; in the whole collection about 5.7% have one here.
# TGFb inhibitor: qHTS for Inhibitors of TGF-b; 410,000 tested, 1.2% active; AID 588855, 2011; HepG2 CAGA-GFP TGF-b/SMAD3 reporter, GFP fluorescence, 18 h; TGF-beta stimulated, 500 pg/mL final; Potency, µM (doses to about 46.1 µM), most hits filed as inhibitors; further: nearly all actives have a fitted effect of over 65% in size
#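 Read-out: total well GFP (ex488/em500-530) summed from mean per-cell fluorescence. Cells: HEPG2 CAGA-GFP, 1% FBS DMEM, 18 h at 37 degrees C with 500 pg/mL final TGF-beta. Unstimulated wells served as the full-inhibition control; stimulated DMSO wells = 0%.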
# ATXN2 expr inh: Primary qHTS for Inhibitors of ATXN expression; 360,000 tested, 0.72% active; HEK-293 ATXN2-luciferase reporter, luminescence, 24 h; AID 1745845, 2022; Potency, µM (highest dose often 57 µM), most hits filed as inhibitors; further: nearly all actives have a fitted effect of over 55% in size
#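 qHTS (up to 57 uM final) was run with 24 h compound exposure of reporter cells at 37 °C. Each well was multiplexed: SteadyGlo luminescence measured ATXN2-luciferase expression after a fluorogenic Gly-Phe-AFC viability readout (25 uM final).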
# ATXN viability: Viability Counterscreen for Primary qHTS for Inhibitors of ATXN expression; S2 cells (HEK-293 line with an ATXN2-luciferase reporter) viability, CellTiter-Fluor protease fluorescence, 24 h; Potency, µM (highest dose often 56.7 µM), hits mostly cytotoxic; 400,000 tested, 0.49% active; AID 651635, 2014; further: nearly all actives have a fitted effect of over 40% in size
# IL1B secr inh: qHTS for Inhibitors of Inflammasome Signaling: IL-1-beta AlphaLISA Primary Screen; activity change, % at 57.5 µM; AID 743279, 2014; 360,000 tested, 4.7% active; THP-1 LPS/ATP IL-1B secretion, AlphaLISA, 16 h; stronger effect = lower value; in the data active means activity change below about -50%; inconclusive means mostly about -30% to -49%
#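 THP-1 cells pretreated 1 hr with compounds (up to 57.5 uM final), then stimulated with LPS (250 ng/mL final) plus ATP (1.25 mM final); secreted IL-1B measured by AlphaLISA after 16 hr, decreased signal indicating inhibition.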
# HepG2 tox: qHTS for Inhibitors of TGF-b: Cytotox Counterscreen | HepG2 CAGA-GFP viability, ATP luminescence, 18 h | Potency, µM (top dose mostly 46.1 µM), usual class: cytotoxic | 410,000 tested, 0.76% active | AID 588856, 2011
#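 CellTiter-Glo luminescence gave cytotoxicity after 18 hours at 37 degrees C. The cells were HepG2 CAGA-GFP in 1% FBS DMEM, stimulated with 500 pg/mL TGF-beta after compound addition. %Activity was normalised to no-cell wells (complete cell-killing) and DMSO (no toxicity), and curves were fitted and classified.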
# A number is an active result; . = inactive; ? = inconclusive; / = no result given. Unless noted, the call rests on the fitted dose curve; in most records, active means well fitted curve in the direction sought with a large enough effect; inconclusive means small, poorly fitted or top-dose-only effect, or another doubt; inactive means no such curve, though single readings can be large; an effect the other way counts as inactive or inconclusive.
SMILES,TGFb inhibitor,ATXN2 expr inh,ATXN viability,IL1B secr inh,HepG2 tox
COC(=O)C(=Cc1ccc(OCc2ccc([N+](=O)[O-])cc2)c(OC)c1)C(=O)OC,?,?,?,-92,.
Cc1cc(-c2nn(-c3ccccc3F)cc2CNCCc2cnccn2)c(C)s1,.,.,?,-62.5,.
Cc1cccc(N2CCN(C(=O)c3c4c(nc5ccccc35)C(=O)N(C3CCCCC3)C4)CC2)c1C,.,/,/,/,.
Cc1cc(C)c(NC(=O)CN2C(=O)c3cccnc3Oc3ccc(C)cc32)c(C)c1,.,/,/,/,.
NC1=N[C@@]2(c3cc(NC(=O)c4ccc(F)cn4)ccc3F)COC[C@@H]2CS1,/,.,/,/,/
Cc1cccc(NC(=O)c2sc3nc(-c4ccccc4)cn3c2C)n1,.,?,?,-59,.
O=C(CCS(=O)(=O)c1nc(-c2ccc3c(c2)OCO3)cc(C(F)(F)F)n1)Nc1ccccc1C(F)(F)F,?,.,.,/,.
CNC(=O)C1CCC(Cn2c(=O)c3sccc3n(CC(=O)NCc3ccccc3)c2=O)CC1 (centres undefined),?,.,?,/,.
Fc1ccc(-n2cc(CNCCc3ccccn3)c(-c3ccccc3Cl)n2)cc1,.,.,.,-74,.
CNc1ccc(Br)cc(C(=O)/C=C/c2ccc(Cl)cc2Cl)c1=O,?,?,?,-91.1,.
Fc1ccc(-n2cc(-c3ccccc3)c3c(NN4CCOCC4)ncnc32)cc1,.,.,.,-73,.
CC1(C)C[C@H](O)[C@]2(CO)CC[C@]3(C)C(=CCC4[C@@]5(C)CC[C@H](O)C(C)(C)C5CC[C@]43C)[C@@H]2C1 (some centres undefined),.,.,.,.,.
CCN(c1ccccc1)S(=O)(=O)c1ccc(NC(=O)c2cc(=O)c3c(C)cc(C)cc3o2)cc1,.,.,?,/,.
CCN1CCN(C(=O)N[C@H](C(=O)N[C@@H]2C(=O)N3C(C(=O)O)=C(CSc4nnnn4C)CS[C@@H]23)c2ccc(O)cc2)C(=O)C1=O,/,.,.,/,/
CN1CCN(NC(=O)Nc2ccc(Br)cc2Cl)CC1,.,.,.,-50,.
CN1CCCN([C@@H](c2ccccc2)c2ccc(Cl)cc2)CC1,/,/,.,/,/
Cc1cc(C)c(S(=O)(=O)N2CCC(N3CCN(Cc4ccc(F)cc4)C(=O)C3=O)CC2)c(C)c1,.,.,.,/,.
Cc1cc2cc(CCNC(=O)C(=O)c3c[nH]c4ccccc34)c(=O)[nH]c2cc1C,?,.,?,-56,.
Cc1ccc(-c2cnc(C3CC3)o2)cc1S(=O)(=O)Nc1ccc(F)cc1Cl,?,.,.,/,.
Cc1cccc(Cc2c(C)nc3nc(SCc4ccccc4F)nn3c2C)c1,.,.,.,/,.
O=C(O)[C@H](O)[C@@H](O)[C@H](O[C@@H]1O[C@H](CO)[C@H](O)[C@H](O)[C@H]1O)[C@H](O)CO,/,.,.,/,/
COc1ccc(Cl)cc1NC(=O)c1cc2ccc3ccc(C)[nH]c3c2n1,?,.,.,/,.
CCOC(=O)N1CCN(S(=O)(=O)c2ccc(C(=O)N(CCCN(C)C)c3nc4ccc(Cl)cc4s3)cc2)CC1,?,?,?,-96,11µM
Cc1cccc(N2C(=O)C(Oc3ccc(Cl)cc3Cl)C2C(=O)O)c1C (centres undefined),.,.,?,.,.
CCN(Cc1nc(-c2cccc(C)c2)no1)C(=O)c1ccc2c(c1)OCO2,.,.,.,-69,.
SMILES,TGFb inhibitor,ATXN2 expr inh,ATXN viability,IL1B secr inh,HepG2 tox
Cc1ccccc1CN1C[C@@H]2C[C@@H](c3cn[nH]c3-c3ccccc3)N3CCC[C@@]23C1=O,?,.,.,-63,.
CCN1CCN(c2cc(C)c3cc(NC(=O)c4cncc(Br)c4)ccc3n2)CC1,.,.,.,-54,.
Cc1cc2oc(C(=O)N(Cc3ccc(N(C)C)cc3)CC3CCCO3)c(C)c2cc1Cl (centres undefined),.,/,/,/,.
Cc1ccc(NC(=O)c2cc3c(s2)CCCC3)cc1,.,.,.,-53,.
CCc1c(C)c(C#N)c2nc3ccccc3n2c1NC,.,.,.,.,.
Cc1cccc(C2Nc3ccccc3C(=O)N2CCc2ccccc2)n1 (centres undefined),.,.,.,.,.
Cc1ccc(CNc2nc(NC(C)C)nc3ccsc23)c(C)c1,?,?,?,.,.
O=S(=O)(c1cccc(Cl)c1Cl)N1CCN(C(=S)NCCCN2CCOCC2)CC1,.,.,.,-73.9,.
COc1cc(SC)ccc1C(=O)NNC(=O)c1cc(C)oc1C,.,.,?,.,7.9µM
O=C(Oc1ccccc1C(=O)Nc1ccccc1)c1ccc(Br)c([N+](=O)[O-])c1,?,/,.,-73,.
Cc1cc(C(C)Nc2ccccc2)c2nc(N3CCOCC3)cc(=O)n2c1 (centres undefined),/,.,/,/,/
O=C(NCCC1=CCCCC1)c1ccc(Cl)c(S(=O)(=O)Nc2ccccc2)c1,13µM,.,.,.,.
O=C(NC1CCC(n2cc(C(=O)NC3CC3)nn2)CC1)C(=O)c1ccccc1 (centres undefined),/,/,.,/,/
CCOC(=O)N1CCC(NC(=S)Nc2ccc3nc(N4CCN(CC)CC4)cc(C)c3c2)CC1,.,.,.,.,.
Cc1ccnc(NC(=O)C2CCC(CNc3c(N4CCCC4)c(=O)c3=O)CC2)c1 (centres undefined),?,.,.,-67,.
CCN1C=C(Cc2ccc(OC)cc2)C2=C(C1)C(c1ccc(OC)cc1)C(C#N)=C(N)O2 (centres undefined),.,.,.,-59.9,.
O=C(CCN1C(=O)/C(=C/c2ccccc2)SC1=S)N[C@@H](CO)Cc1ccccc1,?,?,?,-61,.
CN1CCCC1CCNS(=O)(=O)c1ccc(Br)cc1 (centres undefined),?,.,.,.,.
COc1ccccc1C(=O)Oc1ccccc1C(=O)Nc1ccccc1,.,/,.,.,.
CCOC(=O)c1c(C)oc2c1c(CN1CCN(CCO)CC1)c(O)c1ccccc12,.,.,.,-97.8,.
CCN1CCCC1CNC(=O)c1cnn(-c2ncc(C)c(-c3ccc(F)cc3)n2)c1C(C)C (centres undefined),/,/,.,/,/
CC(C)(Oc1ccc(Cl)cc1)C(=O)Nc1nnc2n1CCS2,.,.,.,/,.
CCC(Sc1nc(=O)cc(N)n1-c1ccccc1)C(=O)Nc1cc(C)on1 (centres undefined),.,.,.,.,.
CC(=O)/C(N=Nc1cccc(C(F)(F)F)c1)=C(\C)O,.,.,.,.,.
Oc1cc(-c2nc(-c3ccccc3)[nH]c2-c2ccncc2)ccc1Cl,/,.,/,/,/
CCOCCCNC(=O)Nc1cc(C(=O)NCc2ccc(C(C)C)cc2)ccc1N1CCCC1,?,.,?,/,.
Cc1cc(C)nc(/N=C(\N)Nc2ccc3c(c2)OCCO3)n1,.,.,.,-78,.
